Rows were chosen to be rich in hits. Some 19% of all compounds tested hit in one or more screens of this group.
DT40 TDP1 CPT: growth inhibition of DT40 Tdp1-/-;hTDP1 cells with camptothecin (screen for TDP1 inhibitors). chicken DT40 Tdp1-/-;hTDP1 cells + 20 nM CPT, ATP luminescence, 48 h. Potency, µM (top dose mostly 46.2 µM), without a hit: top-dose activity change, negative = growth inhibition, actives largely listed as inhibitors. 420,000 compounds, 12% hits. AID 686979; also: potency is read from the fitted curve at half-maximal effect; nearly all actives have a fitted effect of over 55% in size
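Chicken DT40 Tdp1-/- cells complemented with human TDP1, 400 cells/well, exposed to compounds plus 20 nM camptothecin for at least 48 h at 37 C; viability read as ATP content by CellTiter-Glo luminescence.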
IL1B secr inh: blocks inflammasome-driven IL-1 beta release; AID 743279; THP-1 LPS/ATP IL-1B secretion, AlphaLISA, 16 h; stronger effect = lower value; 360,000 compounds, 4.7% hits; activity change, % at 57.5 µM; in the data active = activity change below about -50%; inconclusive = mostly about -30% to -49%
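Secreted IL-1B measured by AlphaLISA bead assay after 16 h compound exposure of THP-1 cells; compounds (final up to 57.5 uM) added 1 h before LPS (250 ng/mL) and ATP (1.25 mM) stimulation; lower signal means less secretion.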
TDP1 inh: TDP1 (human) enzyme inhibition; recombinant TDP1, AlphaScreen DNA substrate cleavage; AID 485290; Potency, µM (series often up to 130 µM), without a hit: top-dose activity change, negative = inhibition, hits mostly inhibitors; 350,000 compounds, 0.28% hits; also: potency is read from the fitted curve at half-maximal effect; nearly all actives have a fitted effect of over 40% in size
Target sequence (Q9NUW8 whole entry, looked up): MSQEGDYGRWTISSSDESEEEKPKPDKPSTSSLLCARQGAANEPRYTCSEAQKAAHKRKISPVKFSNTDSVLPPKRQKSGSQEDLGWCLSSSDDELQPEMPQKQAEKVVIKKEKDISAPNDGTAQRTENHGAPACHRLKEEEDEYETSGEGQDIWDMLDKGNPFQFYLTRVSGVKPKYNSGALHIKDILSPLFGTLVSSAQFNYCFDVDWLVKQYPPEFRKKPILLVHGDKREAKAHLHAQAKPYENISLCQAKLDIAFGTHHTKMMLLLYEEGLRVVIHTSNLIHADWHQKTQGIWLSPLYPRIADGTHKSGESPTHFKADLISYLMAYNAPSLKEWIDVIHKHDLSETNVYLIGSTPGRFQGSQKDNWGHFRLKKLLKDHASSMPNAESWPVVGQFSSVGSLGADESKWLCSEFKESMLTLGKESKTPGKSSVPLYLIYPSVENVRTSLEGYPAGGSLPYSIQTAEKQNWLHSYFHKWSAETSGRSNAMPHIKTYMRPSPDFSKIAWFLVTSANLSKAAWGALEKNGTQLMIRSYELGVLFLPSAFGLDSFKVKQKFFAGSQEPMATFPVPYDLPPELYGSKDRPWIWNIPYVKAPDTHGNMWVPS
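Tdp1 1 nM final; 15 min RT w/ cpd; substrate 15 nM, 5 min; beads 10 ug/ml, 10 min; AlphaScreen read. Neg ctrl: no enzyme.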
Giardia killer: Giardia lamblia killing; Giardia lamblia trophozoite viability; activity change, % at 7.66 µM, hits read low; 340,000 compounds, 0.15% hits; in the data active = activity change below about -80%; inconclusive = between about -30% and that limit;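 also: parasites exposed to compound for two days anaerobically before the ATP read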
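Compounds were tested on trophozoites seeded at 100 cells/well and held 48 hrs at 37 deg C anaerobically. An ATP-based luminescent kit measured the remaining live cells.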
ELG1 repair inh: ELG1-dependent DNA repair inhibition | Potency, µM (titrated, usually from 46.1 µM), for inactives: top-dose activity change, negative = inhibition, hits mostly inhibitors | 330,000 compounds, 2.3% hits | HEK293T ELG1-luciferase reporter, luminescence, 16 h; DNA damage induced by 5-fluorouridine; also: potency is read from the fitted curve at half-maximal effect; nearly all actives have a fitted effect of over 55% in size
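HEK293T cells expressing luciferase-tagged ELG1 (2,000/well) received 5-Fluorouridine plus compound or DMSO for 16 hr at 37 °C. Luciferase was read by ONE-Glo luminescence after 30 min at room temperature.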
TDP1 cell noCPT: qHTS for Inhibitors of human tyrosyl-DNA phosphodiesterase 1 (TDP1): qHTS in cells in absence of CPT; AID 686978, 2013; DT40 Tdp1-/- hTDP1 cells, no CPT, ATP luminescence, 48 h; Potency, µM (series often up to 46.2 µM), for the others: at the top dose activity change, negative = growth inhibition, hits mostly inhibitors; 420,000 compounds, 15% hits; also: potency is read from the fitted curve at half-maximal effect; nearly all actives have a fitted effect of over 55% in size
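Luminescent ATP content (CellTiter-Glo) served as the growth readout. Knockout chicken DT40 cells expressing human TDP1 were exposed to compounds without camptothecin for a minimum 48 hr at 37 °C.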
Numbers without * were called inactive; ? = inconclusive; . = not tested or not shown; [ ] = another dose, or the depositor's remark. Unless noted, calls follow the shape of the dose curve; as a rule, active = well fitted curve in the direction sought with a large enough effect; inconclusive = small, poorly fitted or top-dose-only effect, or another doubt; inactive = no such curve, though single readings can be large; an effect the other way counts as inactive or inconclusive. % is scaled to controls: 0 for no effect and ±100 for the full control effect.

SMILES | DT40 TDP1 CPT | IL1B secr inh | TDP1 inh | Giardia killer | ELG1 repair inh | TDP1 cell noCPT
COc1ccc(CCn2c(SCC(=O)Nc3cc(C)on3)nc3ccsc3c2=O)cc1OC | ? | -5.4 | 2.8% | 0.9 | 10.3µM* | ?
Cc1cccc(-c2nc3c(cnn3-c3ccccc3)c(=O)n2-c2ccc(Br)cc2)c1 | ? | . | -1.3%[12.3 µM] | . | . | 18.4µM*
CCOC(=O)c1csc(NC(=O)CSc2nnnn2-c2ccc(OC)cc2)n1 | ? | 26.0 | 4.9% | -4.0 | 0.8% | ?
CCCCn1c(=N)n(CCOc2ccccc2OC)c2ccccc21 | 2.91µM* | . | -1.1% | . | . | 4.11µM*
CN(CCOC(=O)/C=C/c1ccco1)Cc1ccccc1 | -27.9% | 1.5 | 10µM* | 10.9 | 12.5% | ?
CCCNC(=O)c1cnc2c(-c3ccc(OCC)c(OCC)c3)c(C)nn2c1-c1ccccc1 | ? | . | 7.1% | . | . | ?
CCN(CC)C(=O)C1=C(C)N(Cc2ccccc2)C(=O)C(CC(=O)NCc2cccc3ccccc23)C1 (stereo not given) | ? | -21.4 | . | . | . | 18.4µM*
CCOc1ccccc1NC(=O)N1CCc2cc(S(=O)(=O)N3CCC(C)CC3)ccc21 | -8.1% | . | 2.5% | . | . | -19.2%
CC(C)Oc1ccc(C(=O)Nc2ccccc2N2CCOCC2)cc1 | 3.6% | 3.2 | 2.6% | -8.1 | 10.6% | -14.8%
CCOC(=O)c1cnc2ccc(C)cc2c1NCCO | -7.8% | -15.7 | 2.5% | 7.6 | -28.6% | -17.5%
CC(C)(C)c1ccc(NC(=O)N2CCCN(c3c(Cl)cncc3Cl)CC2)cc1 | 16.4µM* | -64.6* | 0.0% | 4.7 | ? | 7.31µM*
O=C(Nc1ccc(Oc2ccccc2)cc1)C1CCN(c2c3c(nc4ncnn24)CCC3)CC1 | 14.6µM* | -91.3* | 3.9% | -5.8 | 16.4µM* | 18.4µM*
COc1ccc(NC(=O)C2=C(C)Nc3ncnn3C2c2sccc2C)cc1 (stereo not given) | -0.5% | . | 4.1% | . | . | 7.0%
COc1ccc(S(=O)(=O)n2nc(C)c(S(=O)(=O)N3CCCCCC3)c2C)cc1OC | -22.6% | . | 1.8% | . | . | -1.2%
CCNc1nc(N2CCCC2)nc(N2CCCC2)n1 | ? | -0.4 | -2.5% | -4.1 | -8.4% | ?
O=C(CSc1nc2ccccc2o1)Nc1cc(C(F)(F)F)ccc1N1CCOCC1 | ? | -50.3* | 0.0% | -19.1 | -16.8% | ?
CC(=O)c1ccc(N2C(=O)N(CC(=O)c3ccc(F)cc3)c3ccccc3S2(=O)=O)cc1 | -22.9% | . | 0.5% | . | . | ?
CC(C(=O)NCCc1ccc(F)cc1)N1CCN(Cc2ccccc2)CC1 (stereo not given) | 1.0% | 5.2 | 0.0% | 2.3 | -2.2% | -4.1%
Cc1cccc(-c2noc(-c3cc4ccccc4oc3=O)n2)c1 | -7.9% | 4.1 | 5.9% | -3.0 | ? | -12.3%
C=CCNC(=S)N1CCN(c2ncc(C(F)(F)F)cc2Cl)CC1 | ? | -66.7* | 3.8% | -9.9 | ? | ?
NC(=O)c1cccnc1OCC(F)(F)F | 8.4% | -14.1 | 4.7% | 27.6 | 12.3% | -20.5%
CC1CCc2c(sc3nc(C(C)(C)C)nc(N4CCN(C(=O)CCl)CC4)c23)C1 (stereo not given) | 1.84µM* | -95.4* | . | 13.8 | ? | 2.59µM*
CCCCN(CC(O)COc1cccc(C)c1)CC(O)COc1cccc(C)c1 (stereo not given) | ? | -99.6* | . | 8.3 | -26.7% | 23.1µM*
CCOC(=O)CCc1c(C)c2ccc(OCC(=O)N(CC)CC)c(C)c2oc1=O | 3.3% | 11.4 | -4.4% | 9.4 | 18.4µM* | ?
Cc1ccc2nc(C(C)(C)C)c(Cc3cccc(Cl)c3)n2c1 | 16.4µM* | 11.0 | . | . | . | 18.4µM*

Compound activity: PubChem, National Center for Advancing Translational Sciences (NCATS)
